# From PubChem BioAssay (NCATS)
# Records with an inconclusive call do not appear. Entries that show only a call come without a potency. The source made the active and inactive calls. Calls come from the whole dose curve; as a rule, active = well fitted cell-killing curve with a large enough effect; inconclusive = small, poorly fitted or top-dose-only effect, or effect the other way; inactive = flat fitted curve, though single readings scatter.
# Tested on: Tov-21-G
# Test: Primary qHTS to identify gynecologic anti-cancer compounds using libraries of approved drugs and bioactive compounds (AID 1345084); note: nearly all actives have a fitted effect of over 55% in size
# Settings: Gynecologic cancer cell panel viability, ATPlite luminescence, 48 h; series mostly up to 57.5 µM
# Summary of the method: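 Luminescence from the ATPlite ATP-monitoring reagent indicates viable cell number; lower signal means cytotoxicity. Cells received compound 16 h after seeding and were exposed for 48 h across five concentrations.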
# Potency is the fitted concentration of half-maximal effect.
Structure (SMILES),Potency,"activity change, negative = cytotoxicity"
Nc1ncnc2c1nc(Cl)n2C1OC2COP(=O)(O)OC2C1O (configuration not stated),8.91 µM (active),
CCCCNc1ncc(-c2ccc(CN3CCOCC3)cn2)c(NC2CCC(O)CC2)n1 (configuration not stated),inactive,
CC(C)C[C@@H]1NC(=O)[C@@H]2C[C@@]34C[C@@H]5[C@@]6(C)CCCC(C)(C)C6CC[C@@]5(C)N(c5ccccc53)[C@H]4N2C1=O (some centres not stated),inactive,
CC(=O)OC1CC(C)(C(=O)O)CC2C3=CC(=O)C4C5(C)CCC(OC6OC(C(=O)O)C(O)C(O)C6OC6OC(C(=O)O)C(O)C(O)C6O)C(C)(C)C5CCC4(C)C3(C)CCC12C (configuration not stated),,-2.43% [at 11.6 µM] (inactive)
Cc1cn(CCN2CCN(c3ccccc3-c3cc(C#N)cc(C(=O)NCCCN4CCCC4)c3)CC2)c2ccccc12,inactive,
CN(C)Cc1ccc(-c2cnn3c(-c4cccc(NC(=O)c5cccc(C(F)(F)F)c5)c4)ccnc23)cc1,inactive,
CC[C@@H](Nc1c(Nc2cccc(C(=O)N(C)C)c2O)c(=O)c1=O)c1cc(C(C)C)co1,inactive,
O=C(O)c1ccc(S(=O)(=O)N(Cc2ccc(OC(F)(F)F)cc2)c2ncc(C(F)(F)F)cc2Cl)cc1,inactive,
Cc1[nH]c2ccccc2c1CCNC(=O)c1cccs1,inactive,
CC(=O)O[C@H]1CC[C@]2(C)[C@H]3CC[C@]4(C)Oc5oc(C)cc(=O)c5C[C@H]4[C@]3(C)CC[C@H]2C1(C)C,inactive,
C=C1C(=O)OC2/C=C(\CO)CC/C=C(\C=O)C(O)C(OC(=O)C(C)CC)C12 (configuration not stated),inactive,
COc1ccc2c(NC(=O)Nc3cccc(C(F)(F)F)n3)ccnc2c1,inactive,
CCC(C)CNCC(=O)N1CCc2sccc2C1COc1cccc(C)c1 (configuration not stated),inactive,
CCN(CC)C(=O)C(c1ccccc1)N1CCN(c2ccc(NC(=O)c3ccccc3-c3cccnc3)cc2F)CC1 (configuration not stated),inactive,
CC(=O)C=C=C1C(C)(C)CC(O)CC1(C)O[C@@H]1O[C@H](CO[C@H]2OC[C@](O)(CO)[C@H]2O)[C@@H](O)[C@H](O)[C@H]1O (some centres not stated),inactive,
CNCCC(c1cccs1)c1ccc(O)c2ccccc12 (configuration not stated),inactive,

Structure (SMILES),Potency,"activity change, negative = cytotoxicity"
COc1ccc(C[C@H]2COC(=O)[C@@H]2Cc2ccc(O[C@@H]3O[C@H](CO)[C@@H](O)[C@H](O)[C@H]3O)c(OC)c2)cc1OC,inactive,
Fc1ccc(-c2nc(-c3ccccc3F)[nH]c2-c2ccncc2)cc1,inactive,
C=C1C(=O)O[C@@H]2/C=C(\CO)CC/C=C(/C=O)C[C@H](O)[C@@H]12,28.2 µM (active),
O=c1cc(OCc2ccc(F)cc2)ccn1-c1ccc(OCCN2CCCC2)cc1,inactive,
CCc1cnc(N2CCC(c3nc(COc4ccc(-n5cnnn5)cc4)cs3)CC2)nc1,inactive,
COc1ccc(NC(=O)c2ccc(-c3ccc(C(=N)N)cc3C)cc2)cc1N1CCN(C)CC1,inactive,
CC1(NC(=O)c2ccc(C#Cc3cccc(F)c3)cn2)COC1,inactive,
CC(=O)OC1CC(C)C2(CCC3(CC(=O)OC3O)O2)C2(C)CCCC(C)(C)C12 (configuration not stated),inactive,
c1cc(NC2CCNCC2)nc(-c2cnc3ccccn23)c1,15.8 µM (active),
CCCn1ncc(CN2CCCC(C(=O)c3cccc(OC(C)C)c3)C2)c1C (configuration not stated),inactive,
COc1ccc2nccc(C(=O)CC[C@@H]3CCN(CC#Cc4cc(F)cc(F)c4F)C[C@@H]3C(=O)O)c2c1,inactive,
C[C@@H]1O[C@@H](O[C@H]2CC[C@@]3(C)C(CC[C@]4(C)C3CC=C3[C@@H]5CC(C)(C)CC[C@]5(C(=O)O[C@@H]5O[C@H](CO)[C@@H](O)[C@H](O)[C@H]5O)CC[C@]34C)[C@]2(C)CO)[C@H](O)[C@H](O[C@@H]2O[C@H](CO)[C@@H](O)[C@H](O)[C@H]2O)[C@H]1O (some centres not stated),,-24% [at 11.6 µM] (inactive)
Cc1cc2c(cc1N1C(=O)c3cccc4c(CCCO)ccc(c34)C1=O)n(C)c(=O)n2C,inactive,
CCOC(=O)c1cnn(-c2ccccc2)c1NC(=O)c1cc2nc(-c3ccco3)cc(C(F)(F)Cl)n2n1,inactive,
O=C(C(Cc1cccc(C(F)(F)F)c1)NS(=O)(=O)c1cc(F)c2c(c1)CCNC2)N1CCCC1 (configuration not stated),inactive,
CC(=O)O[C@@H]1C[C@]2(C)[C@@]3(CCC4[C@@]5(C)CC[C@H](O[C@@H]6O[C@H](C(=O)O)[C@@H](O)[C@H](OC7OC(CO)C(O)C(O)[C@H]7O[C@@H]7O[C@@H](C)[C@H](O)[C@@H](O)[C@H]7O[C@@H]7OC[C@](O)(CO)[C@H]7O)[C@H]6OC6OC(CO)C(O)C(O)C6O)C(C)(C)C5CC[C@]42C)OC[C@@]12CCC(C)(C)CC23 (some centres not stated),,-2.25% [at 6.55 µM] (inactive)
